Source: the supplement of paper PMC12067093, “Discovery and optimisation of a covalent ligand for TRIM25 and its application to targeted protein ubiquitination” (Chemical Science, 2025)
Of roughly 21,000 targets only a part is listed; those with the largest changes were picked by preference.

Compound: CC1Cc2ccccc2N1C(=O)C1CCCN(C1)C(=O)CCl (mixture of isomers) [TRIM25 ligand 11 (diastereomer mixture)]
Assay: probe-labelled cysteine peptide fold change vs DMSO (competition) (log2 fold change); higher = less target engagement (more negative = stronger competition)
Conditions: THP-1, incubation time: 4 h
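Also: competitive chemoproteomic profiling in live THP-1 cells with an iodoacetamide desthiobiotin (IA-DTB) probe, comparing probe-labelled peptide intensities in compound-treated cells against DMSO-treated controls.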

Sequence of UniProt O43396 (O43396 whole entry, looked up): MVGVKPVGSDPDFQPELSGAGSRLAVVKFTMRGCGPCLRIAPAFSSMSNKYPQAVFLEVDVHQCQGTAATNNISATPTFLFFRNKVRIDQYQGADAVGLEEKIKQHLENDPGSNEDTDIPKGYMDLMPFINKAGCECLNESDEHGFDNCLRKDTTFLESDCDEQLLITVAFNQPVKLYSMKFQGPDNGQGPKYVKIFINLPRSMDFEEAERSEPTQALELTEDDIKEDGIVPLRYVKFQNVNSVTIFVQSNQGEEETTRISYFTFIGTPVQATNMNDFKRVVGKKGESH
Sequence of UniProt O00308 (O00308 whole entry, looked up): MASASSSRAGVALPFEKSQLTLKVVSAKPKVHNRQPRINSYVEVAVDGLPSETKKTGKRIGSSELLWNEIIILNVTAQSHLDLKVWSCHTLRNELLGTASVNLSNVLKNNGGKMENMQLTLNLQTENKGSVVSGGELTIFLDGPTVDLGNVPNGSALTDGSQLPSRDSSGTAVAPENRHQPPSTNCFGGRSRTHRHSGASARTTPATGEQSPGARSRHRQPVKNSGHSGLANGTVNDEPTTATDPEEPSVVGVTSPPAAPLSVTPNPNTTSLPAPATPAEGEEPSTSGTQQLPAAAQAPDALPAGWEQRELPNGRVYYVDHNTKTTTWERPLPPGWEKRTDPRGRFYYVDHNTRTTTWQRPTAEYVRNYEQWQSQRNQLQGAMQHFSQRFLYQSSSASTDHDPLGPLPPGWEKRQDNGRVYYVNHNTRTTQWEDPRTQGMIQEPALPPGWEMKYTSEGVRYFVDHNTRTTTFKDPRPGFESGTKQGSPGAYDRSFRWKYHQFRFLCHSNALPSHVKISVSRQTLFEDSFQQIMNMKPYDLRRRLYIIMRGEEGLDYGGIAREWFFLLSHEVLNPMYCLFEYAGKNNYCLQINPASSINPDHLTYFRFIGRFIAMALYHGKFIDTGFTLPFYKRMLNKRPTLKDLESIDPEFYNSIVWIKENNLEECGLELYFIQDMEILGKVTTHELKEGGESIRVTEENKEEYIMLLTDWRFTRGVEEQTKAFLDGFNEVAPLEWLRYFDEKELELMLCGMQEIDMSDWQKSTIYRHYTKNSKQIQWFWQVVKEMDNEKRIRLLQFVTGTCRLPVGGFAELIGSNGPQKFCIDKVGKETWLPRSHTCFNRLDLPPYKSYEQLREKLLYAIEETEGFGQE
Sequence of UniProt Q9P253 (Q9P253 whole entry, looked up): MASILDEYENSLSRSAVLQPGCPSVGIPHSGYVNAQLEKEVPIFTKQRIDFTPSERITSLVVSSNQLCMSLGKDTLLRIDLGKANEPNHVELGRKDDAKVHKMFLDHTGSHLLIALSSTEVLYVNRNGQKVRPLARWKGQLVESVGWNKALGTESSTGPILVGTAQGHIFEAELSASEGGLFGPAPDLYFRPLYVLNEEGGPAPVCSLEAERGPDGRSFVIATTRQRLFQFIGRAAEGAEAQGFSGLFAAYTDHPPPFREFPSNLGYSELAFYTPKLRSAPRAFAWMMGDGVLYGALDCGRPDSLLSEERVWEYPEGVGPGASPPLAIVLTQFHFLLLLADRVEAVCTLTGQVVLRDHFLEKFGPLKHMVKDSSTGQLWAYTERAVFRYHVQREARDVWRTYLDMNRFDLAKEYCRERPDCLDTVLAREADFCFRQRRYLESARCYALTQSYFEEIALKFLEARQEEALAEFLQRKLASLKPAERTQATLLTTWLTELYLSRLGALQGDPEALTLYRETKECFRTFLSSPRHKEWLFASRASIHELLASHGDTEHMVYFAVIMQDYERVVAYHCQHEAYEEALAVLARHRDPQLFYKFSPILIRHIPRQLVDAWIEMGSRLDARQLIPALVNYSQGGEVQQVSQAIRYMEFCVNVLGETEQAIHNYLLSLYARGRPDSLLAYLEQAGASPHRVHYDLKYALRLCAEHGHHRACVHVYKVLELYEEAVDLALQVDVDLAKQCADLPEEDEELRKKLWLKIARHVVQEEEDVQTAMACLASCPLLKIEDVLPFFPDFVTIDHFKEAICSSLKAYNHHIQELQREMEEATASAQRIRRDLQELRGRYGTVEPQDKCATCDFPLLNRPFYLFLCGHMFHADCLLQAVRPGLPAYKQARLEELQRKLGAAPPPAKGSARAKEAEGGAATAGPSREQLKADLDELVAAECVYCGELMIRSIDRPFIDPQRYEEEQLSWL
Sequence of UniProt P26640 (P26640 whole entry, looked up): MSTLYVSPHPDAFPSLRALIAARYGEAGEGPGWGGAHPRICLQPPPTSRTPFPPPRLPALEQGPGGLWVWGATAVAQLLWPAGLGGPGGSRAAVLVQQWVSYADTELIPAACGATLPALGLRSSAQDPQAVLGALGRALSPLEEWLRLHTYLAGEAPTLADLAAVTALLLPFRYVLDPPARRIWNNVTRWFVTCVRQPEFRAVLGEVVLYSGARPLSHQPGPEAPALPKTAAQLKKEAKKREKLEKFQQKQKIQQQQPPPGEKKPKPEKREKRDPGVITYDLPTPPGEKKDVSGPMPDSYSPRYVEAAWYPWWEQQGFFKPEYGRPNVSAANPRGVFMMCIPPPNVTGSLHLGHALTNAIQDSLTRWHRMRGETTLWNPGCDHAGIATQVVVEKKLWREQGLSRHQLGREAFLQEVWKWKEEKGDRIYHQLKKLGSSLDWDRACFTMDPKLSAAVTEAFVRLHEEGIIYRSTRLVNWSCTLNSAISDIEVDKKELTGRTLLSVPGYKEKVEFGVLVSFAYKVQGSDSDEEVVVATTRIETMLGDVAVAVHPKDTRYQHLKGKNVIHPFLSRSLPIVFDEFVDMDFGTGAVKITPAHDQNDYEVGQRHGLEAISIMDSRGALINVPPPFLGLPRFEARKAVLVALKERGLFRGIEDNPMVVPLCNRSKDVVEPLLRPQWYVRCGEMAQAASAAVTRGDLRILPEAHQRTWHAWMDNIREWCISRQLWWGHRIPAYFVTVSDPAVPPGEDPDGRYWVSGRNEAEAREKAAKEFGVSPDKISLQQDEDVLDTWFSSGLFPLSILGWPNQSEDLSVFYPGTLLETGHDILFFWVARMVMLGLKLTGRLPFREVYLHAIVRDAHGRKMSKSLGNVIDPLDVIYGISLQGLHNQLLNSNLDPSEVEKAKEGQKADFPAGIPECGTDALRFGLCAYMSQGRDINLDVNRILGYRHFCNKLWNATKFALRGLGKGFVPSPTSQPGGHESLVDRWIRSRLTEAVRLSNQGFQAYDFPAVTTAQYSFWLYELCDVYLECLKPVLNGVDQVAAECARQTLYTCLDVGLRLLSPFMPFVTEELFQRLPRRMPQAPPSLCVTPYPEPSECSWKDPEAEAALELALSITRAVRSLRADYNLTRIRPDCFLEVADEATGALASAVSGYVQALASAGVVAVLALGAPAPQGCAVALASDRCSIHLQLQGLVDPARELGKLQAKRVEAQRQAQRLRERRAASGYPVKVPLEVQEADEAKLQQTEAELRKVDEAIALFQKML
Sequence of UniProt P23025 (P23025 whole entry): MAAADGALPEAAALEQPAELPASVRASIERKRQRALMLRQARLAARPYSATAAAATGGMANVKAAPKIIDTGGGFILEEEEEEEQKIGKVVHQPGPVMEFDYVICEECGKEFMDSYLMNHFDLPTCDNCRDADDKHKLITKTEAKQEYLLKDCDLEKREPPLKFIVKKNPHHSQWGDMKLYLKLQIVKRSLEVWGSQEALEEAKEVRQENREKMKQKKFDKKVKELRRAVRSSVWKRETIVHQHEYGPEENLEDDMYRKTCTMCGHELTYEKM
Sequence of UniProt Q9NZ09 (Q9NZ09 whole entry, looked up): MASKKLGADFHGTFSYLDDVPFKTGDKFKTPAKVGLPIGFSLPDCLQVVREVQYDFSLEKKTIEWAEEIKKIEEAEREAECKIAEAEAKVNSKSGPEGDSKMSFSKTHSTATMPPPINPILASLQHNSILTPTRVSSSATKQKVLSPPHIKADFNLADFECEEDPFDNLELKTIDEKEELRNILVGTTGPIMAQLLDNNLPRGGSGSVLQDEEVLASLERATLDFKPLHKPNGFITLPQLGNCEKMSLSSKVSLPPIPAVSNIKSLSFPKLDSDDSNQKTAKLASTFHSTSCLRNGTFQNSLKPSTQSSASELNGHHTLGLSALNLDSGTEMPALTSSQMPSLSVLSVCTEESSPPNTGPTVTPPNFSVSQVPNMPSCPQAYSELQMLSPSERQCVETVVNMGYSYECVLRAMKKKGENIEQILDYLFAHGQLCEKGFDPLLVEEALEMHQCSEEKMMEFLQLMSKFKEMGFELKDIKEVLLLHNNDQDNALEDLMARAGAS
Sequence of UniProt Q9NNW7 (Q9NNW7 whole entry, looked up): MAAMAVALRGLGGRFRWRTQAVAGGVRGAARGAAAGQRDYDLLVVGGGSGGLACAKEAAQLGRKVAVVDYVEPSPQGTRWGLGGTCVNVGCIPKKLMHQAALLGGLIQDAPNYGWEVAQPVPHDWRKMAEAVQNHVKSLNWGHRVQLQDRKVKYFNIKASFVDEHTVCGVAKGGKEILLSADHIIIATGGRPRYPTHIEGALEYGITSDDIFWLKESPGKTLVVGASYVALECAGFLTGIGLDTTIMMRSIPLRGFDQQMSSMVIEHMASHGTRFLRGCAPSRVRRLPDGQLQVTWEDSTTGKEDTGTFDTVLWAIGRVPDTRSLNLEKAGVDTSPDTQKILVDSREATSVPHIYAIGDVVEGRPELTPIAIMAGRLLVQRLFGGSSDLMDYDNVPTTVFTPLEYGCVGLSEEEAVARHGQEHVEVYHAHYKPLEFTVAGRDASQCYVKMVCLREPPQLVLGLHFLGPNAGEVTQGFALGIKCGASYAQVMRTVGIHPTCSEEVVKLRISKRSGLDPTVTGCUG
Sequence of UniProt Q9NPD8 (Q9NPD8 whole entry, looked up): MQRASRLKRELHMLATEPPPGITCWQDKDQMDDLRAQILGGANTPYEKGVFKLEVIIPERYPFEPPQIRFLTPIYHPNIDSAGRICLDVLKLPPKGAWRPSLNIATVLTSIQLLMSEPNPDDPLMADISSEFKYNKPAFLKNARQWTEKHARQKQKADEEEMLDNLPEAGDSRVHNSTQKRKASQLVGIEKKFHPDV

| Target | probe-labelled cysteine peptide fold change (10 µM) | probe-labelled cysteine peptide fold change (50 µM) |
| --- | --- | --- |
| VPS39_Q96JC1_681_LICDFPFDGLLEER (UniProt Q96JC1) | 0.145 | 0.086 |
| UBR5_O95071_1382+1386_LDCFTHCLIVK (UniProt O95071) | 0.374 | 0.564 |
| VARS_P26640_1185_CSIHLQLQGLVDPARELGK (UniProt P26640) | -0.114 | -0.105 |
| WDR47_O94967_322_SLNPALDGLTCGLTSHDK (UniProt O94967) | 0.104 | -0.116 |
| UFC1_Q9Y3C8_116_ICLTDHFK (UniProt Q9Y3C8) | -0.127 | -0.0548 |
| VPS29_Q9UBQ0_36+41_IQHILCTGNLCTK (UniProt Q9UBQ0) | 0.0402 | -0.0827 |
| TSFM_P43897_149_FQLLVQQVALGTMMHCQTLK (UniProt P43897) | -0.117 | -0.0693 |
| UBAP1_Q9NZ09_243_ATLDFKPLHKPNGFITLPQLGNCEK (UniProt Q9NZ09) | -0.241 | -0.382 |
| UBR7_Q8N806_99+101_CDCGNSK (UniProt Q8N806) | -0.0898 | -0.168 |
| TXNDC11_Q6PKC3_815_ECLQSEAVLQR (UniProt Q6PKC3) | -0.111 | -0.159 |
| VCPIP1_Q96JH7_219_SQECLIPVHVDGDGHCLVHAVSR (UniProt Q96JH7) | -0.566 | -1.68 |
| WDR55_Q9H6Y2_5_TCEERPAEDGSDEEDPDSMEAPTR (UniProt Q9H6Y2) | -0.76 | -0.645 |
| TXNRD2_Q9NNW7_523_SGLDPTVTGCUG (UniProt Q9NNW7) | -0.465 | -2 |
| TTC28_Q96AY4_726_ALGNLGDIFICK (UniProt Q96AY4) | 0.224 | 0.1 |
| TTLL12_Q14166_418_WGEDNHWICK (UniProt Q14166) | 0.0917 | 0.0468 |
| TXNIP_Q9H3M7_49_ILACGVAK (UniProt Q9H3M7) | 0.365 | 0.565 |
| WDFY4_Q6ZS81_878_QVMCEAGLLGTLMASCHR (UniProt Q6ZS81) | 0.0899 | -0.0334 |
| TXN2_Q99757_90+93_VVNSETPVVVDFHAQWCGPCK (UniProt Q99757) | -0.411 | -1.31 |
| WDFY4_Q6ZS81_835_QWPDLEERMDEGDAAIMHPGVVCIMVR (UniProt Q6ZS81) | -0.279 | -0.333 |

| Target | probe-labelled cysteine peptide fold change (10 µM) | probe-labelled cysteine peptide fold change (50 µM) |
| --- | --- | --- |
| WWP2_O00308_186_HQPPSTNCFGGR (UniProt O00308) | -0.035 | -0.168 |
| WDR44_Q5JSH3_642_ECLCCFQHIDFVTAIAFHPR (UniProt Q5JSH3) | 0.143 | 0.281 |
| XPA_P23025_126+129_EFMDSYLMNHFDLPTCDNCR (UniProt P23025) | 0.169 | 0.182 |
| UBE2T_Q9NPD8_86_ICLDVLK (UniProt Q9NPD8) | -0.00663 | 0.103 |
| USP6_P35125_1036_AQAEPINLDSCLR (UniProt P35125) | -0.111 | -0.0406 |
| UHRF1_Q96T88_497_TAEQSCDQK (UniProt Q96T88) | 0.0456 | -0.184 |
| WDR47_O94967_672_GSIYCVAWSPCGQLLATGSNDK (UniProt O94967) | -0.126 | -0.567 |
| UGP2_Q16851_123_LNGGLGTSMGCK (UniProt Q16851) | -0.0886 | -0.138 |
| UBE2E1_P51965_131_IYHCNINSQGVICLDILK (UniProt P51965) | 0.0832 | 0.188 |
| TSPYL1_Q9H0U9_375_NQDLICSFFTWFSDHSLPESDK (UniProt Q9H0U9) | 0.789 | 0.39 |
| VASP_P50552_7_SETVICSSR (UniProt P50552) | 0.55 | 0.717 |
| XPC_Q01831_514_MCSDGEK (UniProt Q01831) | -0.0167 | -0.0661 |
| UBR2_Q8IWV8_1332_VHPNEEDPRVPIMCWGSCAYTIQSIER (UniProt Q8IWV8) | -0.326 | -0.616 |
| UBR4_Q5T4S7_4146_QAACTIVEALATIPSR (UniProt Q5T4S7) | 0.0371 | -0.0346 |
| TXN2_Q99757_93_VVNSETPVVVDFHAQWCGPCK (UniProt Q99757) | -0.376 | -1.25 |
| WDFY1_Q8IWB7_189_LEQNTCSVITTLK (UniProt Q8IWB7) | 0.462 | 0.551 |
| TXNL1_O43396_135+137+149_AGCECLNESDEHGFDNCLR (UniProt O43396) | -0.02 | -0.634 |
| VPS18_Q9P253_947_ADLDELVAAECVYCGELMIR (UniProt Q9P253) | 0.712 | 0.481 |
| TSR1_Q2NL82_618_AKEELIFHCGFR (UniProt Q2NL82) | 0.00999 | 0.0707 |
